We go through 96 compounds from PubChem BioAssay AID1851 (National Center for Advancing Translational Sciences (NCATS), 2009).

In all, about 16,000 compounds went through this assay and about 5,100 (32%) were called active. Roughly 25% stayed inconclusive and do not appear here. The list shows a part of the results. Unmarked numbers belong to inactive results. Calls come from the whole dose curve; as a rule, active = well fitted curve in the direction sought with a large enough effect; inconclusive = small, poorly fitted or top-dose-only effect, or effect the other way; inactive = no such curve, though single readings can be large or run the other way.
% is set by controls: 0 for no effect and ±100 for the full control effect.

In this experiment the target is Cytochrome P450 3A4 (Homo sapiens) (UniProt P08684). Description: Cytochrome panel assay with activity outcomes. As to conditions: recombinant CYP, pro-luciferin dealkylation, luminescence, p450-cyp3a4; series mostly up to 57.1 µM; activity, negative = inhibition: at the top concentration.
Cytochrome P450 3A4 (Homo sapiens), sequence (P08684 whole entry, looked up): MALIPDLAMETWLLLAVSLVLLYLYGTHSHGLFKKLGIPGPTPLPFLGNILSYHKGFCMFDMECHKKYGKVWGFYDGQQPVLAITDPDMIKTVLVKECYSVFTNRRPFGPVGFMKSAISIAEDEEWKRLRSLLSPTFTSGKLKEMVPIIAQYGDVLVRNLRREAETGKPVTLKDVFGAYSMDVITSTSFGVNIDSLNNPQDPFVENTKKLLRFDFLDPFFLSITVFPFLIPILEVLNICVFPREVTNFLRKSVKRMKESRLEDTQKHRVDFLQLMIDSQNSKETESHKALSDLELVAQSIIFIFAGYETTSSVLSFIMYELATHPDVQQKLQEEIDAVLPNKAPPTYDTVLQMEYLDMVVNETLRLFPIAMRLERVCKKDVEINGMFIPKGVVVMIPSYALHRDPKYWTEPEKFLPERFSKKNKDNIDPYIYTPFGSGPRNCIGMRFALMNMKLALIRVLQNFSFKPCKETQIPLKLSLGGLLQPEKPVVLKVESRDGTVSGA
As for `CC(OC(=O)Cn1c(C(F)(F)F)nc2ccccc21)C(N)=O` (stereo unspecified), the “activity, negative = inhibition” value was -0.0989%.
On the same count and under the same terms, the result for `CC(=O)OC[C@@H]1O[C@@H](O/N=C2/C[C@@H](O)[C@@H](O)[C@@H]3[C@@H]4C(=O)N(C[C@@H]5CCCO5)C(=O)[C@H]4CC[C@H]23)[C@H](OC(C)=O)[C@H](OC(C)=O)[C@@H]1OC(C)=O` reads -12.5% [at 11.4 µM].
The term AC50 denotes the concentration at which the activity in the assay is half-maximal. As to `CC1(C)CC(=O)C(C(c2cccc(O)c2O)C2C(=O)CC(C)(C)CC2=O)C(=O)C1`, the activity, negative = inhibition was -5.88% [at 11.4 µM].
As to `O=C(O)/C=C\C=C/c1ccc2c(c1)OCO2`, the activity, negative = inhibition was -6.19% [at 11.4 µM].
Regarding `CCOC(=O)c1sc(=N)n(-c2ccc(OC)cc2)c1C`, the AC50 was 7.08 µM (active).
As to `COc1ccc(CONS(=O)(=O)c2ccc(NC(C)=O)cc2)cc1Cl`, the concentration at half-maximal activity (AC50) is 3.16 µM (active).
As to `CN(C)CC(O)COc1ccc(C(C)(C)c2ccc(OCC(O)CN(C)C)cc2)cc1` (stereo unspecified), the “activity, negative = inhibition” value is 0.345%.
On to `COC(=O)c1[nH]c2cc(OC)ccc2c1NC(=O)c1ccc2c(c1)OCO2`, for which the AC50 was 7.94 µM (active).
With `COC(=O)[C@H](Cc1ccccc1)NC(=O)[C@@H](C)CO`, the activity, negative = inhibition was -44.5% [at 11.4 µM].
Take `Cc1ccc(-n2cc(C(=O)c3ccc4ccccc4c3O)cn2)cc1`: the “activity, negative = inhibition” value is -15.6%.
`COc1ccc(-n2cccc2C=O)cc1OC`: the “activity, negative = inhibition” value was -5.8%.
For `c1ccc(Nc2nc(-c3cccnc3)nc3ccccc23)cc1`, the AC50 is 12.6 µM (active).
Still for that read-out and setting: for `CC(C)Oc1cccc(-n2c(CCc3c[nH]c4ccc(Br)cc34)nc3ccccc3c2=O)c1` the value was 3.98 µM (active); for `Cc1nc(-c2c(C(F)(F)F)noc2-c2ccc(O)cc2O)cs1`, 0.501 µM (active).
In the case of `O=C(O)[C@@H]1[C@@H]2C[C@@H]3[C@@H](OC(=O)[C@@H]31)[C@H]2Br`, the “activity, negative = inhibition” value is -5.69% [at 11.4 µM].
On to `COCCNC(=O)c1ccc2c(c1)nc(C)n2-c1cc(OC)c(OC)c(OC)c1`, for which the “activity, negative = inhibition” value was -9.78%.
For `Cc1ccc(S(=O)(=O)/C(C#N)=C/c2c(N3CC(C)OC(C)C3)nc3ccccn3c2=O)cc1` (stereo unspecified), the AC50 was 1.41 µM (active).
With `CCn1c(COc2ccc(C)cc2)nnc1SCc1ccc(C#N)cc1`, the AC50 is 2 µM (active).
With `CCOC(=O)CSc1cc(CS(=O)c2ccc(Cl)cc2)nc(-c2ccccc2)n1` (stereo unspecified), the half-maximal activity concentration (AC50) was 7.08 µM (active).
Regarding `COc1ccccc1CNc1ncnc2ccc(-c3ccc(C(=O)N(C)C)cc3)cc12`, the AC50 is 10 µM (active).
Take `O=C(Cc1ccccc1)NC(NC(=S)Nc1cc(Cl)ccc1Cl)C(Cl)(Cl)Cl` (stereo unspecified): the AC50 is 4.47 µM (active).
On to `CN(C)CCNc1ncnc2c1sc1nc(N3CCOCC3)c3c(c12)CC(C)(C)SC3`, for which the “activity, negative = inhibition” value was -10.7%.
As to `Cc1cc(C)n(-c2nc(NCC(C)O)c3c4c(sc3n2)COC(C)(C)C4)n1` (stereo unspecified), the activity, negative = inhibition was -17.9% [at 11.4 µM].
Turning to `CCN(CC)S(=O)(=O)c1cc(C(=O)OC)ccc1Cl`, the “activity, negative = inhibition” value is 9.82%.
For `N.N.O=C(O)C1(C(=O)O)CCC1.[Pt]`, the AC50 is 39.8 µM (active).
The same measure, in the same setting: the result for `CCNc1ncc2nc(C)c(=O)n(Cc3cccs3)c2n1` reads 15.8 µM (active).
Turning to `O=C1O[C@@H]([C@H](O)[C@H](O)[C@H](O)CO)[C@@H](O)[C@@H]1O`, the “activity, negative = inhibition” value is -1% [at 11.4 µM].
Consider `COc1ccc(-n2c(=O)c(-c3cccc(C#N)c3)nc3cnc(N4CCNCC4)nc32)cc1`, for which the “activity, negative = inhibition” value was -26.2%.
As to `O=C(O)NCc1ccccc1` (tested in a mixture with another compound), the activity, negative = inhibition is -3.33% [at 11.4 µM].
In the case of `COC(=O)C/C=C\[C@H](C)[C@H](CO)NS(=O)(=O)c1ccc(C)cc1`, the activity, negative = inhibition was -5.02% [at 11.4 µM].
Take `CC(C)(C)OC(=O)[C@H]([C@@H]1N[C@@H](C(=O)O)C(C)(C)S1)N1C(=O)c2ccccc2C1=O`: the activity, negative = inhibition was -8.52% [at 11.4 µM].
On the same count and under the same terms, for `OCCn1cnc2c(SCc3ccccc3)ncnc21` the value was -4.24% [at 11.4 µM].
As for `COc1ccc(COC(=O)N/N=C2/C[C@@H](O)[C@@H](O)[C@@H]3[C@@H]4C(=O)N(C(C)(C)C)C(=O)[C@H]4CC[C@@H]23)cc1`, the activity, negative = inhibition was -13.5% [at 11.4 µM].
Consider `COC(=O)c1cnn(C(=O)c2ccccc2Br)c1N`, for which the “activity, negative = inhibition” value is 9.7%.
As for `O=C(O)c1ccc(/C=N\N=C2c3ccccc3-c3ccccc32)cc1`, the activity, negative = inhibition is -15.1% [at 11.4 µM].
The same measure, in the same setting: for `CCOC(=O)Cn1nnc2c(sc3nc4c(c(-c5ccc(Cl)cc5)c32)CCC4)c1=O` the value was 10.9%.
Take `CC(C)NC(=O)N1CC2(CCN(S(=O)(=O)c3ccccc3)CC2)C1`: the “activity, negative = inhibition” value was -13.8%.
As for `CCc1ccc2c(c1)c(N=NC1=NC(=O)CS1)c(O)n2CC`, the “activity, negative = inhibition” value is -22.3%.
With `c1ccc(Nc2ncnc3ccc(-c4ccc5c(c4)OCO5)cc23)cc1`, the AC50 is 2.51 µM (active).
On to `Cc1ccc(S(=O)(=O)N2CCC(C(=O)O)(c3ccccc3)CC2)cc1`, for which the “activity, negative = inhibition” value is 12.2% [at 11.4 µM].
On the same count and under the same terms, for `NC1=C2NC=N[C@@H]2N(C/C=C\c2ccccc2)C=N1` the value was -17.9% [at 11.4 µM]; for `Cn1c(=O)c2c3c(sc2n2cnnc12)CCC3`, 10.9% [at 2.29 µM].
As for `CC(C)C(=O)Nc1ccc(Sc2ccc(F)cc2)cc1`, the “activity, negative = inhibition” value was -3.21%.
`CN(C)c1ccc(-c2cncnc2NCc2cccnc2)cc1`: the AC50 was 0.631 µM (active).
Consider `COC(=O)[C@H](C)[C@H]1C[C@]1(C)[C@H](NC(=O)OCc1ccccc1)c1ccccc1`, for which the AC50 was 7.94 µM (active).
In the case of `Cc1ccc(NC(=O)c2sccc2SCc2cccc(C(F)(F)F)c2)cc1`, the AC50 is 1 µM (active).
In the case of `CS(=O)(=O)N1N=C(c2ccc(Br)cc2)CC1c1ccc2c(c1)OCO2` (stereo unspecified), the AC50 was 1.78 µM (active).
In the case of `O=C1CC[C@H](NC(=O)c2ccccc2)C(=O)N1`, the activity, negative = inhibition was -12.3% [at 11.4 µM].
The same measure, in the same setting: for `COc1ccc(/C=C2\N=C(c3c(-c4ccccc4)noc3C)OC2=O)cc1OC` the value was -39.1%.
`COCCCn1c(=S)[nH]c2ncccc2c1=O`: the “activity, negative = inhibition” value was -24.6%.
Regarding `COc1ccc(C(=O)Nc2ccc(Cl)cc2C(=O)NCCN2CCOCC2)cc1`, the AC50 was 14.1 µM (active).
As to `Cc1cccc(CNc2ncnc3ccc(-c4cccnc4)cc23)c1`, the concentration at half-maximal activity (AC50) was 1 µM (active).
For `CN(C)c1ncc2nc(-c3cc(F)cc(F)c3)c(=O)n(CCc3ccccc3)c2n1`, the “activity, negative = inhibition” value is -13%.
On to `Cc1cc(/C=N/n2cnnc2)c(C)n1-c1ccc(OCc2ccccc2F)cc1`, for which the AC50 was 0.224 µM (active).
As for `CCSC1=C(C#N)C2(CCCCC2)C(C#N)=C(N)N1`, the AC50 is 8.91 µM (active).
The same measure, in the same setting: the result for `Cc1ccc(CC(=O)N2CCN(c3cccc(C(F)(F)F)c3)CC2)cc1` reads 3.98 µM (active); that for `O=C(/C=C/c1ccccc1)NC(NC(=S)Nc1ccc(Cl)cc1)C(Cl)(Cl)Cl` (stereo unspecified), 4.47 µM (active).
Take `Nc1ccc(S(=O)(=O)Nc2ccccn2)cc1`: the AC50 result was “inactive”.
The same measure, in the same setting: for `COc1ccc(C(=O)Nc2ccc(Cl)cn2)cc1Cl` the value was 28.2 µM (active); for `CC(=O)OC[C@@H]1O[C@H](C/C=N\O[C@@H](C)c2cc(-c3c(C)cc(C)cc3C)no2)C=C[C@@H]1OC(C)=O`, 3.16 µM (active).
In the case of `COc1ccc(C(=O)C(OC(=O)CNC(=O)c2ccco2)c2ccccc2)cc1` (stereo unspecified), the AC50 is 14.1 µM (active).
With `COc1cccc(/C=N/NC(=O)c2cccc([N+](=O)[O-])c2)c1OS(=O)(=O)c1ccc(C)cc1`, the AC50 was 1.12 µM (active).
Consider `CCCCNC(=O)C1C2C=CC3(CN(Cc4ccccc4Cl)C(=O)C13)O2` (stereo unspecified), for which the half-maximal activity concentration (AC50) is 3.98 µM (active).
As to `COc1ccc(-c2nnn(CC(=O)NCCc3c[nH]c4ccccc34)n2)cc1OC`, the AC50 was 8.91 µM (active).
Still for that read-out and setting: the result for `O=C(c1cn(-c2ccccc2)nc1-c1cccs1)N1CCOCC1` reads 15.8 µM (active).
As for `COC(=O)[C@@]1(Cc2ccccc2)[C@H]2c3cc(C(=O)N4CCCC4)n(CC4CC4)c3C[C@H]2CN1C(=O)c1ccccc1`, the concentration at half-maximal activity (AC50) is 3.16 µM (active).
`C[C@H](NC(=O)Cn1cncn1)c1ccccc1`: the “activity, negative = inhibition” value is 9.64%.
`Cc1[nH]nc(N2CCCCCC2)c1[N+](=O)[O-]`: the “activity, negative = inhibition” value was -25.9%.
On to `CCn1cc(C(=O)O)c(=O)c2cc3c(cc21)OCO3`, for which the “activity, negative = inhibition” value was 3.68%.
Take `Cc1cccc2cc(=O)[nH]c(C)c12`: the “activity, negative = inhibition” value was -18.7%.
As to `CC(=O)Nc1ccc(S(=O)(=O)NCCc2ccc(F)cc2)cc1`, the activity, negative = inhibition was -13.3% [at 2.29 µM].
On to `C/C(=N\N1CCN(C2c3ccccc3-c3ccccc32)CC1)c1cccnc1`, for which the AC50 was 2.82 µM (active).
With `N#Cc1cccc(-c2nc3cnc(N4CCOCC4)nc3n(C[C@H]3CCCO3)c2=O)c1`, the “activity, negative = inhibition” value is -0.471%.
For `CC(=O)N1CCC(=O)N(C(C)C)c2ccccc21`, the “activity, negative = inhibition” value is 7.06%.
On to `Cc1ccc(NCC(=O)N/N=C/c2ccc(OC(=O)c3ccco3)cc2)cc1`, for which the AC50 is 17.8 µM (active).
Still for that read-out and setting: for `C[C@@H]1C[C@H](OC(=O)[C@@H](O)c2ccccc2)CC(C)(C)N1C` the value was “inactive”.
In the case of `COc1ncc2nc(-c3cccs3)c(=O)n(-c3ccccc3)c2n1`, the “activity, negative = inhibition” value is -29.3%.
Still for that read-out and setting: the result for `NS(=O)(=O)c1ccc(N=Nc2nc3[nH]cnc(=S)c3[nH]2)cc1` reads -11.9% [at 11.4 µM]; that for `CCN1CCN(CCCNC(=O)C(NC(=O)C2CCC(C)CC2)C(C)C)CC1` (stereo unspecified), -9.25%.
As for `COc1ncc2nc(-c3cn(C)c4ccccc34)c(=O)n(C)c2n1`, the AC50 is 5.01 µM (active).
Turning to `COc1ccc(O[C@H]2C=C[C@@H](c3ccccc3)O[C@H]2COC(=O)N2CCCCC2)cc1`, the activity, negative = inhibition was -82.7% [at 11.4 µM].
In the case of `OCCNc1nc(SCc2ccccc2)nc2sc3c(c12)CCC3`, the activity, negative = inhibition was -25% [at 11.4 µM].
Turning to `FC(F)(F)c1ccccc1-c1nc(NCCN2CCOCC2)c2ccccc2n1`, the AC50 is 7.94 µM (active).
Regarding `c1ccc(CCN2CCN=C2Cc2ccccc2)cc1`, the activity, negative = inhibition was 7.9% [at 11.4 µM].
As to `Cc1onc(C(=O)/C=C/N(C)C)c1C(=O)Nc1nccs1`, the “activity, negative = inhibition” value is -15.5%.
Take `CCC/C=C(\CCC)C(NP(=O)(c1ccccc1)c1ccccc1)c1ccc(-c2ccccc2)cc1` (stereo unspecified): the AC50 is 3.98 µM (active).
Turning to `CC(C)OC(=O)c1cc2ccccc2oc1=O`, the “activity, negative = inhibition” value was -3.83%.
For `CC(=O)c1cccc(NC(=O)Oc2ccccc2)c1`, the “activity, negative = inhibition” value is 14.9%.
Turning to `O=c1c(-c2ccccc2)nc2cnc(Oc3cccc(Cl)c3)nc2n1C1CC1`, the “activity, negative = inhibition” value was 6.74%.
Take `COCCNc1ncnc2ccc(-c3ccc(C(=O)N(C)C)cc3)cc12`: the AC50 was 15.8 µM (active).
`CN1CCN(C(=O)C(C(=O)c2ccc(F)cc2)n2ccccc2=O)CC1` (stereo unspecified): the “activity, negative = inhibition” value is -15.6%.
Consider `CN(C)c1nc(-c2cccnc2)nc2ccccc12`, for which the AC50 was 7.94 µM (active).
As for `O=C1Nc2ccccc2C1=Nc1cccc2ncccc12`, the activity, negative = inhibition was -14.3% [at 11.4 µM].
On to `CCn1c(-c2ccc(N(C)C)cc2)nc2ccccc21`, for which the AC50 was 10 µM (active).
Take `COc1ccc(Oc2ncc3nc(C)c(=O)n(Cc4cccs4)c3n2)cc1`: the AC50 is 3.16 µM (active).
For the compound `COC(=O)c1ccc(C(=O)OC)c(NC(=O)CSCc2ccc(Br)cc2)c1`, the AC50 was 12.6 µM (active).
